Assay outcomes (PubChem)
Most compounds without a hit are left out; they make up all but 6.2% or so of the library.
Luc counter: Counterscreen for Luciferase (Kinase-Glo TM) Inhibition. Potency, µM (doses to about 38.3 µM), without a hit: at the top dose activity change, negative = inhibition, hits mostly inhibitors. Kinase-Glo luciferase, ATP luminescence, 8 min. AID 1379, 2008. Luciferin 4-monooxygenase (Photuris pensylvanica), Q27757. 0.28% of 200,000 active; note: nearly all actives have a fitted effect of over 60% in size
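Compound is pinned into ATP-containing buffer (10 uM ATP, imidazole pH 7.2, 7 mM MgCl2). Kinase-Glo luciferase reagent is then added. Light output is recorded following an 8-min room-temperature incubation.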
RORgamma inh: qHTS for inhibitors of ROR gamma transcriptional activity; Nuclear receptor ROR-gamma (Mus musculus), P51450; Drosophila S2 Gal4-RORgamma UAS-luciferase reporter, 20 h; Potency, µM (series often up to 53.6 µM), without a hit: at the top dose activity change, negative = inhibition, actives largely listed as inhibitors; 5.4% of 310,000 active; note: nearly all actives have a fitted effect of over 60% in size
Target sequence (P51450 whole entry, looked up, the tested form may be a part): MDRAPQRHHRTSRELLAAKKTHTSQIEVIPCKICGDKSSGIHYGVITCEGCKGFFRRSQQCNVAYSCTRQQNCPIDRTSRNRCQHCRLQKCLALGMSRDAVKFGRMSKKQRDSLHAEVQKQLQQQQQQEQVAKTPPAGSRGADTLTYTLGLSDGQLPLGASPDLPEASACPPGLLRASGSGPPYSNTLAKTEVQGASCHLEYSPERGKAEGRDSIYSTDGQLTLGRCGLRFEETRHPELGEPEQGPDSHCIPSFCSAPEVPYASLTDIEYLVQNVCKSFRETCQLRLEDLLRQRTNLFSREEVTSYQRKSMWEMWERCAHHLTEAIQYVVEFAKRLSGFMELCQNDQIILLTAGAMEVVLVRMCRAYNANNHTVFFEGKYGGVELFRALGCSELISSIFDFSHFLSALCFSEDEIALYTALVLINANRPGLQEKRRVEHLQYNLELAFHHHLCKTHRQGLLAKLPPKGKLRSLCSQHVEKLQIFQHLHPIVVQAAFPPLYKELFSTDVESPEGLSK
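ROR gamma transcriptional activity was tracked as Gal4-UAS luciferase output in stably transfected Drosophila Schneider cells, with compound added 1 hr before 700 uM copper sulfate induction and a 20 hr ambient-temperature incubation.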
VP16 counter: VP16 counterscreen qHTS for inhibitors of ROR gamma transcriptional activity. Potency, µM (series often up to 53.6 µM), without a hit: at the top dose activity, negative = inhibition, usual class: inhibitors. 3.5% of 310,000 active. AID 2546, 2010. Drosophila S2 Gal4-VP16 UAS-luciferase, luminescence, 20 h;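 note: Gal4-VP16 expression switched on by copper sulfate through the metallothionein promoter; nearly all actives have a fitted effect of over 50% in size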
* = called active by the depositor; ? = inconclusive; . = no result shown; [ ] = remark or other dose. Calls come from the whole dose curve; as a rule, active = well fitted curve in the direction sought with a large enough effect; inconclusive = small, poorly fitted or top-dose-only effect, or another doubt; inactive = no such curve, though single readings can be large; an effect the other way counts as inactive or inconclusive. % is set by controls: 0 for no effect and ±100 for the full control effect; potency is the fitted concentration of half-maximal effect.

SMILES | Luc counter | RORgamma inh | VP16 counter
CC(C)C[C@H](NC(=O)c1[nH]cnc1C(=O)N[C@@H](Cc1ccccc1)C(=O)OC(C)(C)C)C(=O)OC(C)(C)C | . | 3.2µM* | 11µM*
c1ccc(-c2nnc(NC3=NCCC3)o2)cc1 | ? | 7.1µM* | 0%[10 µM]
CCNc1ncc2ncc(=O)n(Cc3cccs3)c2n1 | . | -29% | 3%
CSc1cccc(NC(=S)NCCCN2CCN(c3ccc(F)cc3)CC2)c1 | -1% | 6.3µM* | ?
Cc1ccc(C2=Nc3ccc(Br)cc3C(c3ccncc3)=NN2)cc1 | 13% | 43% | -10%
Cc1ccnc(NC(c2cccnc2)c2ccc3cccnc3c2O)c1 (configuration not stated) | -1% | 3.2µM* | ?
CC(C)(C)c1ccc(C(=S)N2CCN(c3ccccc3)CC2)cc1 | . | ? | -5%
CCOC(=O)C1CSC(Cc2ccc(OCc3ccc([N+](=O)[O-])cc3)cc2)N1 (configuration not stated) | -4% | 14µM* | ?
O=C(/C=C/Nc1ccc(F)cc1F)c1cccs1 | 7.9µM* | 1.6µM* | 2.5µM*
COc1cc(OC)cc(C(=O)NC(=S)NNC(=O)Cc2cccs2)c1 | 1% | -7% | -22%
Cc1nnc(NC(=O)c2cccc(S(=O)(=O)N3CCc4ccccc43)c2)s1 | -2% | -12% | ?
CCOc1cc(C(=O)Nc2ccc(S(=O)(=O)NC3=NCCCCC3)cc2)cc(OCC)c1OCC | 4% | -14% | -10%
Cc1cccc(NC(=O)C(=O)NCc2ccc3c(c2)OCO3)c1C | 1% | -23% | -18%
CCc1nc2sc3c(O)cc(=O)[nH]c3c2cc1C | . | 2% | -26%
COc1ccc(C(=O)NCCNC(=O)c2ccccn2)cc1 | . | 13% | 7%
Cc1cc2c(c(/C=C/C(=O)c3ccccc3)c1)OC1(C=C2)Oc2ccccc2C(=O)N1C (configuration not stated) | -2% | -2% | -11%
O=C(O)c1cccc(NC(=S)NC(=O)c2ccc3ccccc3c2)c1 | . | 10µM* | 7.1µM*
COc1ccc(CNC(=O)Cc2csc(Nc3nc(=S)[nH]c4ccccc34)n2)cc1 | -1% | 1.8µM* | 13µM*
Oc1[nH]c(N=C2N=c3ccccc3=N2)c2ccccc12 | . | 0.5µM* | 2.5µM*
Cc1cc(NC(=O)c2noc3c2CCc2ccccc2-3)no1 | 1% | -17% | 3%
CCCCC(=O)NC(c1ccc(Cl)cc1Cl)c1ccc2cccnc2c1O (configuration not stated) | . | 3.2µM* | 3.2µM*
N[C@@H](CS(=O)O)C(=O)O | -1% | -5% | -7%
O=C(CCCc1nc2ccccc2s1)N1CCN(S(=O)(=O)c2cccs2)CC1 | -7% | 44% | -5%
CCC(=O)Nc1cccc(NC(=S)NC(=O)c2cccc(C)c2)c1 | 1% | ? | 8%
O=S(=O)(CCSc1nc2ccccc2o1)c1nc2ccccc2s1 | 0% | ? | ?
SMILES | Luc counter | RORgamma inh | VP16 counter
Nc1nonc1-c1nc2ccccc2[nH]1 | -1% | 2% | 7%
O=C(C1CCOCC1)N1CCC(CO)(CCc2ccccc2)CC1 | 1% | 4% | 2%
Clc1ccc2nc(-c3ccncc3)cc(-c3ccccc3)c2c1 | 1% | 12% | -19%
COc1cc(OC)cc(N2C(=O)CSCC2=O)c1 | . | -1% | 2%
Cc1ccc2c(n1)sc1c(N)ncnc12 | -8% | -24% | -9%
O=C(NCc1ccc2c(c1)OCO2)c1cccc(S(=O)(=O)N2CCCC2)c1 | . | 9% | 21%
Clc1ccc(Cl)c(Cl)c1Cl | . | -8% | -2%
O=S(=O)(O)c1cccc2c(N=Nc3ccc(O)c4ncccc34)cccc12 | . | ? | -16%
COc1ccccc1C1=NN(C2=NN=C(N)Cc3ncnn32)C(O)(C(F)(F)F)C1 (configuration not stated) | 1% | ? | -7%
CCc1ccc2c(-c3cccc(Cl)c3)nc(=O)n(CC)c2n1 | 0% | ? | 2%
Cc1ccc(NCc2nc3ccccc3n2C)c(C)c1 | . | 13µM* | 10µM*
O=C1CNC(=S)N1C1CCCCCC1 | . | 11µM* | -24%
Cc1ccnn1CC(=O)N/N=C/c1cn[nH]c1-c1ccc(F)cc1 | . | 14µM* | ?
COc1ccc2c(c1)OC(=O)CC2c1ccc2c(c1)OCO2 (configuration not stated) | 4%[39.9 µM] | 0% | -4%
O=C(NNC1=NCCCCC1)Nc1cccc(Cl)c1 | 0% | -18% | -10%
COc1cccc(NC(=O)C2CCC(CNS(=O)(=O)c3ccc4c(c3)CC(C)N4C(C)=O)CC2)c1 (configuration not stated) | . | 30% | -14%
CCn1nc(C)cc1C(=O)NC1CCCc2c1cnn2-c1ccc(C)c(C)c1 (configuration not stated) | . | 25% | ?
Clc1ccc2c(N/N=C/c3cccnc3)ccnc2c1 | 0% | ? | ?
CC1=NN(C(=O)c2c(Br)cnn2C)C(O)(C(F)(F)F)C1 (configuration not stated) | 0% | 5.6µM* | 7.9µM*
COc1cccc2c(=O)n(CC(=O)NC3CCCCC3)ccc12 | 2% | ? | 21%
Cc1ccc(NC(=O)Cc2c(O)c3ccccc3[nH]c2=O)c(C)c1 | . | 0% | ?
CC(CN1CC(=O)NC(=O)C1)N1CC(=O)NC(=O)C1 (configuration not stated) | . | -18%[10 µM] | 0%
CC(=O)c1cc(NC(=O)c2ccccc2)c(=O)oc1C | -20% | 11µM* | 2.5µM*
O=C(NCCNS(=O)(=O)c1cccc(C(F)(F)F)c1)c1cc(OCC(F)(F)F)ccc1OCC(F)(F)F | 0% | 3% | -8%
COc1ccc(CSc2n[nH]c(C)n2)cc1[N+](=O)[O-] | 4% | -9%[10 µM] | -16%
SMILES | Luc counter | RORgamma inh | VP16 counter
Cc1ccc(-n2nc(C)c(C3(O)C(=O)N(C(C)C)c4ccccc43)c2N)cc1 (configuration not stated) | -3% | -7% | -9%
COc1ccc(N2C(=O)CC(Sc3nc4ccccc4s3)C2=O)cc1 (configuration not stated) | 3% | 5µM* | ?
COc1ccc(NC(=S)N/N=C2/CCCc3c(C)cc(C)cc32)cc1 | 10% | 2.8µM* | ?
O=C(Nc1cccc(-c2nc3ccccc3s2)c1)c1ccc2c(c1)OCO2 | -1% | 16% | 8%
Cc1ccc(-n2c(-c3c(-c4ccccc4)noc3C)n[nH]c2=S)cc1 | -2% | 4.5µM* | 10µM*
COc1ccc(/C=N/Nc2cc(N3CCCC3)nc(N3CCCC3)n2)cc1 | 0% | 13µM* | -5%
C=CCNC(=S)N/N=C(\C)c1ccc(-n2ccnc2)cc1 | -1% | 3.2µM* | 7.1µM*
Nc1ccc2nc(-c3cccs3)[nH]c2c1 | -23% | ? | 14%
Cc1cc(-c2cc(C)c(O)c(C(C)(C)C)c2)cc(C(C)(C)C)c1O | 1%[7.66 µM] | . | .
